Many of the other results were omitted from the sample, so hits are more common in it than they were.
CD40 NFkB inh: CD40 pathway inhibition in BL2 cells; BL2 NF-kB luciferase reporter, CD40L-induced, 4 h; inhibition, % at 10 µM; 0.94% of 83,000 active;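 active means mean inhibition of at least 50% with a set share of replicates also reaching that level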;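 further: 0% = neutral control wells and 100% = IKK inhibitor VII at 50 µM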
An asterisk follows results filed as active; + = active, no number; [ ] = another dose, or the depositor's remark.

SMILES	CD40 NFkB inh
O=C(Nc1nc2c(s1)CCCC2)c1cccnc1	-67
N#Cc1cccc(-c2ccc(C3[C@@H]4CN(S(=O)(=O)c5ccc(F)cc5)C[C@H]3N4)cc2)c1 (some centres not stated)	-6
CN1c2ccc(Br)cc2[C@H]2[C@H](CCN2C(=O)C2CCC2)[C@H]1CO	6[25 µM]
O=C(C1CCOCC1)N1C[C@H]2[C@@H](c3ccccc31)[C@@H](CO)N2C(=O)Nc1cccc(F)c1	7
Cc1noc(C)c1S(=O)(=O)N(C)C[C@@H]1OCc2ccccc2-c2c(n(C)c3ccccc23)C(=O)N([C@@H](C)CO)C[C@H]1C	46[25 µM]
CCC(=O)N1[C@H](CO)[C@H](c2ccc(-c3ccccc3OC)cc2)[C@@H]1CNC(C)=O	-9[25 µM]
COCC#Cc1ccc([C@@H]2[C@@H](CO)N3C(=O)CN(C(=O)Nc4ccccc4F)C[C@H]23)cc1	-9[25 µM]
Cc1ccc(NCC(=O)N/N=C/c2ccncc2)cc1	5
COc1ccc2c3c([nH]c2c1)[C@@H](CO)N(Cc1ccccc1F)CC31CCN(CC2CC2)CC1	6
C[C@H](CO)N1C[C@H](C)[C@@H](CN(C)S(=O)(=O)c2ccc(F)cc2)OCc2ccccc2-c2ccccc2C1=O	5
Cc1noc(C)c1NC(=O)Nc1ccc2c(c1)C(=O)N([C@@H](C)CO)C[C@H](C)[C@@H](CN(C)C(=O)Nc1ccc(C(F)(F)F)cc1)OCCCC[C@@H](C)O2	12
Cc1cc(NCCCN2CCOCC2)n2c(nc3ccccc32)c1C#N	-15
CO[C@H]1CN(C)C(=O)c2cc(NC(=O)C3CCC3)ccc2OC[C@@H](C)N(Cc2cccnc2)C[C@H]1C	-2
c1ccc2nc(-c3nc4ccccc4[nH]3)ccc2c1	78*
CS(=O)(=O)N1[C@@H](C#N)[C@@H](c2ccccc2-c2ccccc2)[C@@H]1CO	-10[25 µM]
Cc1cc(C=O)c(C)c2c1[nH]c1ccccc12	10
O=C(COc1ccc2c(c1)CCC2)Nc1ccccn1	90*
CO[C@@H]1CN(C)C(=O)c2ccc(NC(=O)NC3CCCCC3)cc2OC[C@@H](C)NC[C@H]1C	-3[25 µM]
CN(C)C(=O)[C@@H]1[C@@H](CO)[C@@H]2Cn3c(ccc(-c4ccncc4)c3=O)[C@@H]2N1Cc1ccccc1F	1[25 µM]
O=C(CCCc1ccccc1)NCCC1=CCCCC1	-60
C/C=C/c1ccc(C2[C@@H]3CN(S(=O)(=O)c4cn(C)cn4)C[C@H]2N3)cc1 (some centres not stated)	9[25 µM]
CCCNC(=O)N1[C@H](CO)[C@H](c2ccc(C3=CCCCC3)cc2)[C@@H]1CNC(C)C	10
N#C[C@H]1[C@@H](c2ccc(C#CC3CCCCC3)cc2)[C@H](CO)N1C(=O)Nc1ccc(F)cc1	55*[25 µM]
O=C(NCCc1ccccc1)c1noc2c1CCc1ccccc1-2	-38
CCN(CC)CCn1c2ccccc2c(=O)c2c(O)ccc(O)c21	-12
SMILES	CD40 NFkB inh
COC(=O)c1cc(-c2ccc(C)o2)nc2ccccc12	-37
N#C[C@@H]1[C@@H](c2ccc(C#CC3(O)CCCC3)cc2)[C@@H](CO)N1C(=O)C1CCC1	-6
C[C@@H]1CN([C@@H](C)CO)C(=O)Cc2cc(NS(=O)(=O)c3cn(C)cn3)ccc2O[C@@H]1CN(C)C(=O)NC1CCCCC1	-6[25 µM]
C[C@H](NC(=O)[C@@H]1[C@@H](CO)[C@@H]2Cn3c(cccc3=O)[C@@H]2N1CCC(F)(F)F)c1ccccc1	-10[25 µM]
C[C@@H]1CCCCO[C@H](CN(C)C(=O)Cc2ccccc2)[C@H](C)CN([C@@H](C)CO)C(=O)c2cc(NS(C)(=O)=O)ccc2O1	-11[25 µM]
CN1C(=O)c2cc(NC(=O)C3CCCCC3)ccc2OC[C@@H]2O[C@H](CC(=O)NC3CCCC3)CC[C@@H]21	3
O=C(Nc1nc2ccccc2s1)c1ccc(F)cc1	-80
Cc1cccc[n+]1CCCCCCCCCC[n+]1ccccc1C	9
O=C(C[C@@H]1C=C[C@H](NC(=O)Nc2ccc3c(c2)OCO3)[C@H](CO)O1)NCCCN1CCOCC1	0[25 µM]
O=C(C1CCOCC1)N1CC2(C1)[C@@H](c1ccccc1)[C@@H](CO)N2Cc1ccccc1F	-3[25 µM]
C[N+](C)(C)CCC(=O)N1C/C(=C/c2ccccc2)C(=O)/C(=C\c2ccccc2)C1	-60
CO[C@@H]1CN(C)C(=O)c2cc(NC(=O)c3cnccn3)ccc2OC[C@@H](C)NC[C@@H]1C	4[25 µM]
COc1ccc(-c2cccc(NC(=O)c3ccco3)c2)nn1	-10
c1csc(-c2nc3ccccc3s2)c1	-97
CCCNC(=O)[C@H]1[C@H](CO)[C@H]2Cn3c(ccc(-c4cccc(OC)c4)c3=O)[C@H]2N1Cc1nccs1	-9[25 µM]
C[C@@H](NC(=O)C[C@@H]1C[C@@H]2c3cc(NC(=O)c4ccc5c(c4)OCO5)ccc3O[C@@H]2[C@H](CO)O1)c1ccccc1	-9[25 µM]
C[C@H]1CC(=O)NCC/C=C\C[C@H](c2cccc(Cl)c2)NC1=O	-5[25 µM]
CCOC(=O)/C=C/S(=O)(=O)c1ccc(NC(C)=O)cc1	110*
Cc1cc(C)c2c(c1)SC1=NC(c3ccccc3)(C(F)(F)F)NC(=O)N12 (configuration not stated)	50*
COc1ccc2c3c([nH]c2c1)[C@@H](CO)N(C(=O)Nc1ccc(F)cc1)CC31CN(Cc2cc(F)ccc2F)C1	40[25 µM]
N#Cc1ccc(-c2ccc(C3[C@@H]4CN(C(=O)C5CCC5)C[C@H]3N4)cc2)cc1 (some centres not stated)	44
FC(F)(F)c1cnc(-c2cnc3c(-c4ccc(Cl)cc4)cnn3c2)c(Cl)c1	0
C=C1C(=O)C23C(O)C1CCC2C12CCCC(C)(COC(C)=O)C1C(O)C3(O)OC2 (configuration not stated)	104*
Cc1nc(-c2ccc(F)cc2)c(CC(=O)N(C)CC(=O)Nc2ccccc2C(F)(F)F)s1	6
CC1OC(CC(=O)O)CC2=C1C(=O)c1c(O)cccc1C2=O (configuration not stated)	104*
SMILES	CD40 NFkB inh
Cc1ccccc1C(=O)N1CCC(C(=O)Nc2nccs2)CC1	-13
COc1ccc(-c2cc(C(=O)N3CCCC3)c3ccccc3n2)cc1	-57
CCCNC(=O)N1[C@H](CO)[C@H](c2ccccc2)[C@H]1CNC(=O)c1ccc(F)cc1	14
O=C1CC(c2ccc3c(c2)OCO3)Sc2nc3ccccc3n21 (configuration not stated)	60*
C[C@@H]1CCCCO[C@@H](CN(C)S(=O)(=O)c2cn(C)cn2)[C@@H](C)CN([C@H](C)CO)C(=O)c2cc(NS(=O)(=O)c3ccc(Cl)cc3)ccc2O1	-4
C[C@@H]1CN([C@@H](C)CO)C(=O)c2c(c3ccccc3n2C)-c2ccccc2CO[C@@H]1CN(C)C(=O)Nc1cccc(F)c1	16
Cc1ccc(-c2ccc([C@H]3[C@H]4CN(C(=O)NC(C)C)CC(=O)N4[C@H]3CO)cc2)cc1	5[25 µM]
N#Cc1c(-c2ccco2)cc(-c2cccnc2)nc1N	2
N#Cc1ccc(-c2ccc3c(c2)[C@H]2[C@H](CCN2C(=O)C2CCC2)[C@@H](CO)N3)cc1	47
COc1ccc(OC)c2c(=S)c3ccccc3[nH]c12	+[25 µM]
Cc1ccc(P(=O)(CSC(=N)N)c2ccc(C)cc2)cc1	61*
CCCN(C)C[C@H]1OCCCC[C@@H](C)Oc2ccc(NC(=O)CCCN(C)C)cc2C(=O)N([C@@H](C)CO)C[C@H]1C	-10[25 µM]
C[C@@H]1CN([C@@H](C)CO)C(=O)c2c(c3ccccc3n2C)-c2ccccc2CO[C@H]1CN(C)Cc1cccc(C(=O)Nc2ccccc2N)c1	60*[25 µM]
CCCCCCCCCC[n+]1cccc2c3ccccc3ccc21	94*
CCc1cnc(N2[C@@H](C#N)[C@@H](c3ccc(C#CCC4CCCC4)cc3)[C@@H]2CO)s1	16[25 µM]
Cc1cc(N2CCN(C)CC2)ccc1NC(=O)c1ccc(-c2ccc(Cl)cc2)o1	64*
Cc1cc(C(=O)COc2cccnc2[N+](=O)[O-])c(C)n1Cc1ccco1	-20

Assay outcomes as filed in PubChem.
